Bioassay records (PubChem BioAssay)
STK33 inh: blocks human STK33 kinase activity; inhibition, % at 12.5 µM; hit rate 0.44% among 27,000; ADP-Glo luminescence, MBP substrate; Q9BYT3; in the data active = inhibition above about 20%; inconclusive = no clear call, values can overlap the other calls
Target sequence (Q9BYT3 whole entry, looked up): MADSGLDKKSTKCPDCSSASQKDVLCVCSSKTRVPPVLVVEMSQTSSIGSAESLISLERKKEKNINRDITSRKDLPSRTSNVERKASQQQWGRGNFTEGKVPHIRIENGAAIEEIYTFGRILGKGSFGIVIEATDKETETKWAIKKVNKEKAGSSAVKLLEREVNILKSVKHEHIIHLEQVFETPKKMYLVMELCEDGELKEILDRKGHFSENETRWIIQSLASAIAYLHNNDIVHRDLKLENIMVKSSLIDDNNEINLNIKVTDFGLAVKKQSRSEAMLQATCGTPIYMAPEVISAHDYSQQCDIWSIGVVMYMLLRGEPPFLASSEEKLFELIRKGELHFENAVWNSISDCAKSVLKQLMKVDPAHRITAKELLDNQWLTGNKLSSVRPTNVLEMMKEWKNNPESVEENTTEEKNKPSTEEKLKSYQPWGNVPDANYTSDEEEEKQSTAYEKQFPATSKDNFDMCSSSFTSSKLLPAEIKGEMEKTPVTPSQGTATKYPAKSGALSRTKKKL
PD-1 reversal: reversal of PD-1 mediated T-cell inhibition; primary human CD4 T cells, PD-L1 beads, CellTiter-Glo 96 h; activation, % (concentration not given with the values); 29,000 tested, under 10 active; AID 2316; call rule not given here;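 note: 0% = median vehicle wells and 100% = positive control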
NOMO-1 viab: STK33 inhibitor candidate reducing NOMO-1 cell viability; NOMO-1 AML viability, CellTiter-Glo luminescence, 72 h; hit rate 7.5% among 37,000; inhibition, % (test concentration not listed); in the data active = inhibition above about 80%; inconclusive = no clear call, values can overlap the other calls
* = called active by the depositor; ? = inconclusive; / = not tested or not shown; ! = not confirmed by another sample. This is one part of a sample in which hits are shown more often than they occur.

SMILES | STK33 inh | PD-1 reversal | NOMO-1 viab
COC(=O)c1ccc(NC(=O)CN(c2ccc(F)cc2)S(C)(=O)=O)cc1 | -3.9 | 0.7 | 17.5
O=C(NCCNc1ccc(C(F)(F)F)cc1[N+](=O)[O-])c1ccc(F)cc1 | -3.0 | -1.9 | 18.4
CC(C)NC(=O)Nc1ccc2c(c1)CC(=O)N([C@H](C)CO)C[C@H](C)[C@H](CN(C)S(=O)(=O)c1ccc(Cl)cc1)O2 | -0.3 | / | 23.8
Cc1ccc2oc(-c3cc(NC(=O)COc4ccccc4)ccc3Cl)nc2c1 | 2.8 | 2.1 | 22.4
CC(C)n1c(-c2ccccc2)nc2ccccc21 | / | 0.0 | 0.2
Cn1c(SCC(=O)c2ccc(Br)cc2)nnc1-c1cc2ccccc2o1 | -3.9 | 0.5 | 10.0
Cc1nnc(SCC(=O)Nc2ccc(Cl)cc2Cl)[nH]c1=O | -6.7 | -1.0 | -4.3
C[C@@H]1CN([C@@H](C)CO)C(=O)c2cccc(NC(=O)c3nc4ccccc4s3)c2O[C@@H]1CN(C)Cc1ccc(C(F)(F)F)cc1 | / | -3.8 | 98.7*
Cc1coc(C)c1C(=O)CC1(O)C(=O)N(Cc2ccc(Cl)cc2)c2ccccc21 (stereo not given) | 6.8 | -1.6 | 69.5
CCN(CC(=O)Nc1ccc(C(N)=O)cc1)S(=O)(=O)c1ccc(Br)cc1 | 5.6 | / | 4.6
C[C@@H]1CN([C@@H](C)CO)C(=O)Cc2cc(NS(=O)(=O)c3cccs3)ccc2O[C@@H]1CN(C)Cc1ccc(C(=O)Nc2ccccc2N)cc1 | / | -0.2 | 89.6*
CCOC(=O)c1ccc(-c2coc3cc(OC(C)=O)c(CC)cc3c2=O)o1 | / | 0.3 | 6.6
CCc1oc2ccccc2c1C(=O)c1ccc(OC(C)=O)cc1 | / | -1.6 | 136.5*
Cc1ccc(NC(=O)C23CC4CC(CC(C4)C2)C3)cc1 | / | -0.1 | 21.9
C[C@@H]1CN([C@H](C)CO)C(=O)Cc2cc(NS(=O)(=O)c3ccccc3)ccc2O[C@@H]1CN(C)Cc1ccc(Cl)c(Cl)c1 | 3.6 | -7.3 | 84.9*
CCCOc1ccc2nc(NC(=O)OC)[nH]c2c1 | -0.8 | / | 104.5*
COc1ccccc1CNc1nc2nc(C)cc(C)n2n1 | 3.8 | / | -15.9
COc1ccc(-c2nn(C)c(=O)c3ccccc23)cc1CNC(=O)Nc1ccccc1 | 10.8 | -3.2 | -6.6
O=C(Nc1cnn(Cc2ccc(Cl)cc2Cl)c1)C1CC(c2cccc(Br)c2)=NO1 (stereo not given) | -1.2 | 0.7 | 20.4
COc1c(OC)c2c(C)cccc2oc1=O | -0.3 | 1.6 | 0.7
C[C@H]1CN([C@@H](C)CO)C(=O)c2cc(NS(=O)(=O)c3ccccc3)ccc2O[C@@H]1CN(C)Cc1ccccc1 | / | / | 3.7
CC(=O)N1CCN(c2ccc(OCC3CO[C@](Cn4ccnc4)(c4ccc(Cl)cc4Cl)O3)cc2)CC1 (stereo not given in full) | 4.8 | / | 106.8*
CN(C)C(=O)C(CCN1CCC(O)(c2ccc(Cl)cc2)CC1)(c1ccccc1)c1ccccc1 | 0.3 | 1.3 | 138.1*!
C[C@@H]1CN([C@H](C)CO)C(=O)c2cccc(NC(=O)Nc3ccc(F)cc3)c2O[C@@H]1CN(C)CC1CCCCC1 | / | -0.7 | 8.9
C[C@@H]1CN([C@@H](C)CO)C(=O)c2cccc(NC(=O)Nc3ccccc3)c2O[C@H]1CN(C)Cc1ccc(C(F)(F)F)cc1 | / | -5.8 | 87.8*
SMILES | STK33 inh | PD-1 reversal | NOMO-1 viab
COc1ccc(NC(=O)Nc2cccc3c2O[C@@H](CN(C)Cc2ccc(C(F)(F)F)cc2)[C@H](C)CN([C@@H](C)CO)C3=O)cc1 | / | -4.4 | 98.2*
COc1ccccc1-c1cc(=O)c2ccccc2o1 | 4.8 | 1.3 | 18.0
Cc1noc(C)c1S(=O)(=O)Nc1ccc2c(c1)CC(=O)N([C@@H](C)CO)C[C@H](C)[C@H](CN(C)Cc1ccc(Cl)c(Cl)c1)O2 | 3.8 | -4.0 | ?
COc1cc2c3cc1Oc1c(OC)c(OC)cc4c1[C@@H](Cc1ccc(OC(=O)c5ccc([N+](=O)[O-])cc5)c(c1)Oc1ccc(cc1)C[C@@H]3N(C)CC2)N(C)CC4 | 3.9 | -0.9 | 98.2*
CC(C)(CO)NCC(O)COc1ccccc1Cl (stereo not given) | -0.3 | 0.6 | 42.0
CC(=O)Nc1c(O)nc(SCC(=O)N(c2ccccc2)c2ccccc2)[nH]c1=O | -3.7 | 1.9 | 0.7
CCOC(=O)C1=C(CSc2ccc(Cl)cc2)NC(=O)NC1c1cc(C)ccc1C (stereo not given) | / | 0.7 | 115.2*
CC(=O)O[C@@H]1CC2C(C)(C)C=CC(=O)[C@]2(C)C2CC[C@@]3(C)[C@H](c4ccoc4)OC(=O)C4OC43[C@@]21C (stereo not given in full) | -0.5 | 1.5 | 27.8
C[C@H]1CN([C@@H](C)CO)C(=O)c2cccc(NC(=O)c3ccncc3)c2O[C@H]1CN(C)Cc1ccc(C(=O)Nc2ccccc2N)cc1 | / | -2.6 | 35.8
O=c1c(-c2ccccc2)c(O)cc(-c2ccc(F)cc2)n1-c1ccccc1 | / | 0.4 | -21.6
C[C@@H]1CN([C@H](C)CO)C(=O)c2cccc(NC(=O)c3nc4ccccc4s3)c2O[C@@H]1CN(C)Cc1ccc2c(c1)OCO2 | / | -0.9 | 15.4
C[C@@H]1CN([C@@H](C)CO)C(=O)c2cccc(NC(=O)Nc3ccc(C(F)(F)F)cc3)c2O[C@H]1CN(C)Cc1ccccc1 | / | -6.9 | 103.0*
Cc1ccc(N(CC(=O)Nc2c(C)n(C)n(-c3ccccc3)c2=O)S(C)(=O)=O)cc1Cl | -1.5 | 0.7 | 8.7
C[C@@H]1CN([C@H](C)CO)C(=O)Cc2cc(NC(=O)Nc3ccc(C(F)(F)F)cc3)ccc2O[C@@H]1CN(C)S(=O)(=O)c1cccs1 | 2.0 | 0.1 | 74.0
C[C@H]1CN([C@@H](C)CO)C(=O)c2cc(NC(=O)Nc3ccccc3)ccc2O[C@H]1CN(C)Cc1ccc(C(F)(F)F)cc1 | -0.9 | 0.8 | 14.3
C[C@@H]1CN([C@H](C)CO)C(=O)Cc2cc(NS(=O)(=O)c3ccccc3)ccc2O[C@H]1CN(C)Cc1ccc(C(F)(F)F)cc1 | 3.0 | -2.8 | 48.9
COc1ccc(Cn2c3ccc(Br)cc3c3nc4ccccc4nc32)cc1OC | 1.0 | -2.9 | 24.8
C[C@@H]1CN([C@H](C)CO)C(=O)c2cccc(NC(=O)Nc3ccc(C(F)(F)F)cc3)c2O[C@H]1CN(C)CC1CC1 | / | / | 84.4*
Cc1cc(C)c(OCC(=O)Nc2ccc3oc(-c4cncc(Br)c4)nc3c2)c(Cl)c1 | 4.0 | 0.7 | -12.4
Cc1cccc(-c2nnc(SCC(=O)Nc3cc([N+](=O)[O-])ccc3C)o2)c1 | 4.3 | -0.4 | -15.1
C[C@H]1CN([C@@H](C)CO)C(=O)c2cc(NC(=O)Nc3ccc(C(F)(F)F)cc3)ccc2O[C@@H]1CN(C)Cc1ccc(Oc2ccccc2)cc1 | -3.6 | 1.1 | 48.2
Cn1c(=O)c2c(nc(NCC(O)c3ccccc3)n2Cc2ccc(F)cc2)n(C)c1=O (stereo not given) | 1.4 | -7.4 | 95.4*
Cn1c2ccccc2c2c3c(c4c5ccccc5n(CCC#N)c4c21)CNC3=O | 109.2* | -12.7 | 140.5*
CC(=O)c1ccc(NC(=O)CSc2nc(-c3ccccc3)cc(=O)[nH]2)cc1 | 1.0 | / | -11.1
CC1C[C@@]23CC4C(C)(C)[C@@]5(C[C@]4(CN2C1=O)N(C)C3=O)C(=O)Nc1c5ccc2c1C(=O)CC(C)(C)O2 (stereo not given in full) | -2.1 | -0.4 | 118.3*
C[C@@H]1CN([C@H](C)CO)C(=O)c2cc(NC(=O)NC3CCCCC3)ccc2O[C@@H]1CN(C)Cc1ccc2c(c1)OCO2 | / | 2.0 | -11.5
COc1ccc(-c2nc3cc(C(C)C)ccc3o2)cc1NC(=O)COc1ccccc1C | 0.0 | 0.0 | 106.2*
O=C(O)CSc1ccc(Br)c2cccc(C(=O)O)c12 | 2.6 | 2.0 | 2.9
